# Assay outcomes: PubChem BioAssay, National Center for Advancing Translational Sciences (NCATS)
# Shown are actives, neighbours in structure and some others; about 3.8% of the full set was active somewhere.
# Nrf2 block: Nrf2 pathway inhibition. AID 504444. A549 ARE-Fluc reporter, luciferase luminescence, 18-24 h. 360,000 tested, 2.1% active. Potency, µM (titrated, usually from 46 µM), for inactives: top-dose activity change, negative = inhibition, most hits filed as inhibitors; further: on the % scale 0 is the no-effect control and ±100 the full control effect; nearly all actives have a fitted effect of over 60% in size
#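 In this cell-based qHTS, ARE-driven firefly luciferase in A549 cells reports Nrf2 activity; the luminescent signal after BugLite lysis is the measured value, with a prior CellTiter-Fluor read for cell health.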
# S2 tox: cell viability loss in ATXN counter-screen; S2 cells (HEK-293 line with an ATXN2-luciferase reporter) viability, CellTiter-Fluor protease fluorescence, 24 h; Potency, µM (titrated, usually from 56.7 µM), usual class: cytotoxic; 400,000 tested, 0.49% active; AID 651635; further: nearly all actives have a fitted effect of over 40% in size
# HepG2 tox-1: HepG2 cytotoxicity, counter-screen for TGF-b inhibitors | Potency, µM (series often up to 46.1 µM), for inactives: at the top dose activity change, negative = cytotoxicity, usual class: cytotoxic | 410,000 tested, 0.76% active | HepG2 CAGA-GFP viability, ATP luminescence, 18 h | AID 588856
#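 CellTiter-Glo luminescence gave cytotoxicity after 18 hours at 37 degrees C. The cells were HepG2 CAGA-GFP in 1% FBS DMEM, stimulated with 500 pg/mL TGF-beta after compound addition. %Activity was normalised to no-cell wells (complete cell-killing) and DMSO (no toxicity), and curves were fitted and classified.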
# TGFb inhibitor: inhibitors of TGF-b signaling; HepG2 CAGA-GFP TGF-b/SMAD3 reporter, GFP fluorescence, 18 h; TGF-beta stimulated, 500 pg/mL final; Potency, µM (series often up to 46.1 µM), for the others: at the highest dose activity, negative = inhibition, usual class: inhibitors; 410,000 tested, 1.2% active; further: on the % scale 0 is the no-effect control and ±100 the full control effect; nearly all actives have a fitted effect of over 65% in size
#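 HEPG2 CAGA-GFP reporter cells (1000/well, DMEM with 1% FBS) received compounds, then recombinant TGF-beta at 500 pg/mL final for 18 hours at 37 degrees C. Per-cell GFP summed per well was normalised to unstimulated and stimulated DMSO controls before curve fitting.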
# A549 viability: counter-screen for Nrf2 inhibitors: cytotoxicity in A549 cells. A549 ARE-Fluc cells, CellTiter-Fluor viability, 18-24 h. 390,000 tested, 0.16% active. Potency, µM (top dose mostly 46 µM), without a hit: top-dose activity change, negative = cytotoxicity, hits mostly inhibitors; further: on the % scale 0 is the no-effect control and ±100 the full control effect
#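 A549 ARE-Fluc cells in 5% FBS OPTI-MEM, 5000 cells/well, rested 2 h then exposed to compounds in concentration-response for 18-24 h at 37 °C. Viability by CellTiter-Fluor fluorescence (Ex 405/Em 525) after 30 min; luciferase luminescence (BugLite, 15 min, RT) read afterwards.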
# ATXN2 expr inh: reduces ATXN2 reporter expression in HEK-293 cells | 360,000 tested, 0.72% active | Potency, µM (series often up to 57 µM), for the others: at the highest dose activity change, negative = inhibition, most hits filed as inhibitors | HEK-293 ATXN2-luciferase reporter, luminescence, 24 h; further: on the % scale 0 is the no-effect control and ±100 the full control effect; nearly all actives have a fitted effect of over 55% in size
#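 ATXN2-luciferase reporter cells (luciferase flanked by upstream and downstream ATXN2 gene portions) were treated 24 h at 37 °C with compounds at up to 57 uM. SteadyGlo luminescence gave expression; GF-AFC fluorescence gave viability.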
# TGFb confirm: TGF-b pathway inhibition, cherry-pick retest | shares compounds with TGFb inhibitor | HepG2 CAGA-GFP TGF-b reporter, GFP fluorescence, 18 h; cells stimulated with TGF-beta, 500 pg/mL | Potency, µM (doses to about 46.1 µM), for inactives: top-dose activity, negative = inhibition, most hits filed as inhibitors | 1,600 tested, 63% active | AID 720534; further: on the % scale 0 is the no-effect control and ±100 the full control effect; nearly all actives have a fitted effect of over 65% in size
# HepG2 tox-2: HepG2 cytotoxicity, TGF-b inhibitor counterscreen; shares compounds with TGFb inhibitor; 1,600 tested, 27% active; Potency, µM (highest dose often 46.1 µM), for inactives: at the highest dose activity, negative = cytotoxicity, hits mostly inhibitors; AID 720535; HepG2 CAGA-GFP viability, ATP luminescence, 18 h; cells stimulated with TGF-beta, 500 pg/mL; further: on the % scale 0 is the no-effect control and ±100 the full control effect; nearly all actives have a fitted effect of over 70% in size
# CCL64 TGFb inh: orthogonal confirmation of TGF-b inhibitors in CCL64 cells | shares compounds with TGFb inhibitor | CCL64 CAGA-GFP reporter, TGF-b stimulated, GFP fluorescence, 18 h | Potency, µM (doses to about 46.1 µM), inactives show at the highest dose activity, negative = inhibition, actives largely listed as inhibitors | 1,600 tested, 41% active | AID 720536; further: nearly all actives have a fitted effect of over 65% in size
# COP TGFb inh: blocks TGF-b signaling in HepG2 COP reporter. 1,600 tested, 3% active. shares compounds with TGFb inhibitor. Potency, µM (series often up to 46.1 µM), for the others: at the top dose activity, negative = inhibition, actives largely listed as inhibitors. HepG2 COP-GFP TGF-b reporter, GFP fluorescence, 18 h; cells stimulated by added recombinant TGF-beta; further: nearly all actives have a fitted effect of over 70% in size
# * marks the source's active call; other numbers are inactive results; i = inactive; ? = inconclusive; nt = no result shown; ! = not active in a repeat; [ ] = remark or other dose. The call rests on the fitted dose curve; in most records, active means well fitted curve in the direction sought with a large enough effect; inconclusive means small, poorly fitted or top-dose-only effect, or another doubt; inactive means no such curve, though single readings can be large; an effect the other way counts as inactive or inconclusive. Potency means the concentration at half of the fitted maximal effect.
SMILES,Nrf2 block,S2 tox,HepG2 tox-1,TGFb inhibitor,A549 viability,ATXN2 expr inh,TGFb confirm,HepG2 tox-2,CCL64 TGFb inh,COP TGFb inh
CCCn1c(C(C)Nc2nc(-c3ccc(C)cc3)cs2)nc2ccccc21 (stereo not given),24.5%,?,-16.5%,11.2µM*,0.5%,-14.6%,?,?,?,42.7%
CC(=O)c1sc(N/N=C\c2c(O)ccc3ccccc23)nc1C,?,i,-27.4%,?,-4.9%,-34.3%,nt,nt,nt,nt
O=c1c2ccccc2nc(/C=C/c2ccc([N+](=O)[O-])o2)n1CCCO,20.6µM*,nt,3.16µM*,5.62µM*,23.1µM*,4.47µM*,3.26µM*,6.51µM*,5.8µM*,?
O=C(CN1C(=O)NC2(CCCC2)C1=O)OCC(=O)c1cccc(Cl)c1,-8.4%,i,-1.7%,-3.7%,-2.7%,-14.3%,nt,nt,nt,nt
CC(=O)c1ccc(NC(=O)COC(=O)c2c3c(nc4ccccc24)/C(=C\c2cccs2)CCC3)cc1,?,i,-36.7%,1.78µM*,-5.8%,?,6.51µM*,?,1.46µM*,27.0%
Cc1noc2ncnc(Oc3cc(Cl)ccc3Cl)c12,-3.1%,?,-27.1%,?,2.4%,-6.5%[11.3 µM],18.4µM*,?,?,16.7%
O=C(CCS(=O)(=O)c1ccccc1)Nc1nc2ccc(F)cc2s1,20.8%,i,-21.2%,3.55µM*,0.7%,-11.1%,1.16µM*,-27.3%,10.3µM*,31.5%
CCOc1ccccc1NC(=O)c1nc(S(=O)(=O)Cc2ccccc2)ncc1Cl,-4.4%,8.91µM*,6.31µM*,5.01µM*,0.8%,nt,2.91µM*,5.8µM*,4.61µM*,7.31µM*
CCOc1ccccc1CNS(=O)(=O)c1ccc(-c2cnc(C3CC3)o2)cc1,-2.1%,1.26µM*!,-27.7%,10µM*,-3.2%,-9.1%,5.8µM*,?,8.2µM*,-10.4%
CCOC(=O)C1(C)CCN1C(=O)c1ccccc1C(F)(F)F (stereo not given),nt,i,2.8%,0.0%,nt,10.0%,nt,nt,nt,nt
O=C(O)c1ccc(S(=O)(=O)NC2CCCc3ccccc32)cc1 (stereo not given),-12.1%,i,-6.0%,1.6%,-3.0%,-9.5%,nt,nt,nt,nt
CC(C)(C)c1ccc(C(=O)CC(=O)c2cc(Cl)ccc2O)cc1,?,i,-15.9%,5.62µM*,?,-38.4%,?,?,9.2µM*,58.8%
Nc1nnnn1/N=C/C(Br)=C/c1ccccc1,-18.8%,14.1µM*,-30.1%,3.55µM*,?,25.1µM*,?,?,?,33.7%
COc1cc(Oc2nc(C(F)(F)F)nc3ccccc23)ccc1C=O,4.7%,i,-11.4%,-3.0%,-4.9%,nt,nt,nt,nt,nt
O=S(=O)(c1ccc2nc(SCc3ccc(Cl)cc3)[nH]c2c1)N1CCOCC1,23.1µM*,i,-18.9%,10µM*,-13.9%,-20.9%,11.6µM*,-23.4%,?,20.0%
O=C(NC(=S)Nc1ccc([N+](=O)[O-])cc1O)C1CCCCC1,1.4%,i,-35.7%,11.2µM*,0.4%,2.9%,16.4µM*,?,19.3%,27.8%
CCC(=O)NC(c1cccs1)c1cc([N+](=O)[O-])c2cccnc2c1OC (stereo not given),nt,i,-9.6%,-6.9%,nt,5.6%,nt,nt,nt,nt
O=C(CNc1ccccc1OC(F)F)N1CCc2ccccc21,?,i,-2.2%,0.8%,-1.3%,14.5%,nt,nt,nt,nt
CCOC(=O)CSc1nc2sc3c(c2c(=O)n1-c1ccc(OC)cc1)CCN(C)C3,?,i,0.1%,0.3%,-0.9%,-15.7%,nt,nt,nt,nt
CC(=O)Oc1ccc(-c2ccc(C(=O)Nc3cccc(S(=O)(=O)N4CCOCC4)c3)cc2)cc1,13µM*,i,-14.2%,11.2µM*,?,-35.1%,20.6µM*,?,?,17.5%
CC(C)CCNC(=O)c1ccc2nc(CCc3ccccc3)oc2c1,nt,i,-30.2%,3.0%,8.8%,11.6%,nt,nt,nt,nt
N#Cc1ccc(NC(=O)Nc2ccc(Oc3ccc(NC(=O)Nc4ccc(C#N)cc4)cc3)cc2)cc1,?,?,-22.2%,5.62µM*,-14.2%,?,4.61µM*,?,-90.3%,4.6%
O=C(NC(=S)Nc1cccc([N+](=O)[O-])c1)C1CCCC1,-5.5%,i,-10.2%,-13.4%,4.0%,3.5%,nt,nt,nt,nt
COc1cccc(-n2nnnc2SCC(=O)Nc2nc3c(s2)CCCC3)c1,-9.3%,i,-10.4%,-8.5%,5.9%,19.2%,nt,nt,nt,nt
COc1ccccc1NC(=O)c1nc(S(=O)(=O)Cc2ccccc2)ncc1Cl,?,?,-39.7%,4.47µM*,-27.2%,?,2.91µM*,5.8µM*,2.06µM*,14.6µM*
Cc1ccccc1NS(=O)(=O)c1ccc(C(=O)N2CCN(c3ccccc3O)CC2)cc1,?,i,3.7%,-4.4%,-14.3%,-13.4%,nt,nt,nt,nt
NC(Cc1ccc(C(F)(F)F)cc1)c1csc(NC(=O)Nc2ccccc2Cc2ccccc2)n1 (stereo not given),nt,nt,6.31µM*,3.16µM*,nt,?,?,?,14.6µM*,?
Nc1ccc(C(=O)N/N=C/c2cn(Cc3ccc(F)cc3)c3ccccc23)cc1,-18.2%,i,-13.2%,7.94µM*,1.3%,-8.2%,5.8µM*,2.06µM*,-1.5%,20.3%
